Assay results published in the supplement of paper PMC8975748.
Structures can show the parent of a compound that is named as a salt. ± gives the standard deviation of the averaged measurements.

tested on: Saccharomyces cerevisiae BY4741 SeMeCo community; assay: mean cell size (pixel area) (pixels); higher = larger cells; conditions: 10 µM; 24 h; SM minimal medium
How it was run: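 In this assay, mean cell pixel area per well was obtained from automated confocal images of paraformaldehyde-fixed yeast analysed in Harmony. The cells were a Saccharomyces cerevisiae BY4741 community with four plasmids, each complementing one auxotrophy and carrying a fluorescent marker, grown for 24 h in SM medium with drug at a final 10 µM in 384-well plates. Values are averaged across 3 replicates. Same SeMeCo high-content imaging drug screen: Selleck FDA-approved drugs at 10 µM, 24 h in SM medium, 384-well plates, 3 replicates.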

| Compound | mean cell size |
| --- | --- |
| CN1CCN2c3ncccc3Cc3ccccc3C2C1 (stereo not given) [Mirtazapine] | 12.38 ± 0.12 |
| C[C@]12CC[C@@H]3c4ccc(O)cc4CC[C@H]3[C@@H]1CC[C@@H]2OC(=O)CCC1CCCC1 [Estradiol Cypionate] | 12.4 ± 0.13 |
| CCCCCCCCCC(=O)CC(O)S(=O)(=O)O (stereo not given) [Sodium Houttuyfonate] | 12.02 ± 0.032 |
| CC(C)CCCCC(=O)N[C@@H](CCN)C(=O)N[C@H](C(=O)N[C@@H](CCN)C(=O)N[C@H]1CCNC(=O)[C@H]([C@@H](C)O)NC(=O)[C@H](CCN)NC(=O)[C@H](CCN)NC(=O)[C@H](CC(C)C)NC(=O)[C@@H](Cc2ccccc2)NC(=O)[C@H](CCN)NC1=O)[C@@H](C)O [Polymyxin B sulphate] | 11.1 ± 0.33 |
| CO/N=C1\C[C@]2(C[C@@H]3C[C@@H](C/C=C(\C)C[C@@H](C)/C=C/C=C4\CO[C@@H]5[C@H](O)C(C)=C[C@@H](C(=O)O3)[C@]45O)O2)O[C@H](/C(C)=C/C(C)C)[C@H]1C [Moxidectin] | 12.4 ± 0.18 |
| CO/N=C(\C(=O)N[C@@H]1C(=O)N2C(C(=O)OCOC(=O)C(C)(C)C)=C(/C=C\c3scnc3C)CS[C@H]12)c1csc(N)n1 [Cefditoren Pivoxil] | 12.3 ± 0.23 |
| CCCOc1ccc2c(c1)CC[C@@H]1[C@@H]2CC[C@]2(C)[C@@H](OC)CC[C@@H]12 [Promestriene] | 12.5 ± 0.26 |
| CCCCCCCCCCCC(=O)O [Lauric Acid] | 12.2 ± 0.16 |
| CCN(CC)CCOC(=O)c1ccc(N)cc1 [Procaine] | 12.2 ± 0.13 |
| CCn1cc(C(=O)O)c(=O)c2cc(F)c(N3CCNCC3)nc21 [Enoxacin Sesquihydrate] | 12.2 ± 0.23 |
| CO/N=C(\C(=O)N[C@@H]1C(=O)N2C(C(=O)O)=C(CSc3nnnn3C)CS[C@H]12)c1csc(N)n1 [Cefmenoxime hydrochloride] | 12.5 ± 0.38 |
| CC[C@@H]1C(=O)OC[C@@H]1Cc1cncn1C [Pilocarpine HCl] | 12.7 ± 0.26 |
| CN1[C@@H](CC(=O)c2ccccc2)CCC[C@H]1C[C@H](O)c1ccccc1 [Lobeline hydrochloride] | 12.5 ± 0.23 |
| CC(Cc1ccc(O)c(O)c1)C(C)Cc1ccc(O)c(O)c1 (stereo not given) [Nordihydroguaiaretic acid (NDGA)] | 12.5 ± 0.17 |
| CN(C)c1cc(NC(=O)CNC(C)(C)C)c(O)c2c1C[C@H]1C[C@H]3[C@H](N(C)C)C(O)=C(C(N)=O)C(=O)[C@@]3(O)C(O)=C1C2=O [Tigecycline] | 12.8 ± 0.2 |
| NCC[C@H](O)C(=O)N[C@@H]1C[C@H](N)[C@@H](O[C@H]2O[C@H](CN)[C@@H](O)[C@H](O)[C@H]2O)[C@H](O)[C@H]1O[C@H]1O[C@H](CO)[C@@H](O)[C@H](N)[C@H]1O [Amikacin hydrate] | 12.16 ± 0.089 |
| O=C1N=C(O)NC1(c1ccccc1)c1ccccc1 [Phenytoin Sodium] | 12.527 ± 0.0075 |
| CCCCN(CCCC)CC(O)c1cc(Cl)cc2c1-c1ccc(Cl)cc1/C2=C/c1ccc(Cl)cc1 (stereo not given) [Lumefantrine] | 12.4 ± 0.14 |
| COC(=O)Nc1nc2cc(C(=O)c3ccc(F)cc3)ccc2[nH]1 [Flubendazole] | 12.19 ± 0.12 |
| CCCN[C@H]1CCc2nc(N)sc2C1 [Pramipexole 2HCl Monohydrate] | 12.56 ± 0.054 |

| Compound | mean cell size |
| --- | --- |
| COc1ccc(Cl)cc1C(=O)NCCc1ccc(S(=O)(=O)NC(=O)NC2CCCCC2)cc1 [Glyburide (Glibenclamide)] | 12.36 ± 0.11 |
| CCN(CC)CCOC(=O)c1ccc(N)cc1Cl [Chloroprocaine HCl] | 12.51 ± 0.1 |
| c1ccc2[nH]c(-c3cscn3)nc2c1 [Thiabendazole] | 12.3 ± 0.24 |
| C[C@H]1COc2c(N3CCN(C)CC3)c(F)cc3c(=O)c(C(=O)O)cn1c23 [Levofloxacin] | 12.4 ± 0.19 |
| CC(=O)OCC[N+](C)(C)C [Acetylcholine iodide] | 12.42 ± 0.1 |
| C[C@H]1COc2c(C3(N)CC3)c(F)cc3c(=O)c(C(=O)O)cn1c23 [Pazufloxacin mesylate] | 12.5 ± 0.28 |
| CCCc1nn(C)c2c(=O)[nH]c(-c3cc(S(=O)(=O)N4CCN(C)CC4)ccc3OCC)nc12 [Sildenafil] | 11.4 ± 0.3 |
| Cc1ncc([N+](=O)[O-])n1CCO [Metronidazole] | 12.4 ± 0.12 |
| Cn1cc(C(=O)[C@@H]2CCc3[nH]cnc3C2)c2ccccc21 [Ramosetron Hydrochloride] | 12.6 ± 0.16 |
| Clc1ccc(C(Cn2ccnc2)OCc2ccc(Sc3ccccc3)cc2)c(Cl)c1 (stereo not given) [Fenticonazole Nitrate] | 10.7 ± 0.2 |
| CN[C@H](CC(C)C)C(=O)N[C@H]1C(=O)N[C@@H](CC(N)=O)C(=O)N[C@H]2C(=O)N[C@H]3C(=O)N[C@H](C(=O)N[C@H](C(=O)O)c4cc(O)cc(O)c4-c4cc3ccc4O)[C@H](O)c3ccc(c(Cl)c3)Oc3cc2cc(c3O[C@@H]2O[C@H](CO)[C@@H](O)[C@H](O)[C@H]2O[C@H]2C[C@](C)(N)[C@H](O)[C@H](C)O2)Oc2ccc(cc2Cl)[C@H]1O [Vancomycin] | 12.3 ± 0.13 |
| CCCCCNC(=N)N/N=C/c1c[nH]c2ccc(OC)cc12 [Tegaserod Maleate] | 12.23 ± 0.022 |
| CN[C@H]1C(=O)N[C@@H]2Cc3ccc(cc3)Oc3cc4cc(c3O[C@@H]3O[C@H](C(=O)O)[C@@H](O)[C@H](O)[C@H]3NC(=O)CCCCCCCCC(C)C)Oc3ccc(cc3Cl)[C@@H](O)[C@@H]3NC(=O)[C@H](NC(=O)[C@@H]4NC(=O)[C@@H](NC2=O)c2cc(cc(O)c2Cl)Oc2cc1ccc2O)c1ccc(O)c(c1)-c1c(O[C@H]2O[C@H](CO)[C@@H](O)[C@H](O)[C@@H]2O)cc(O)cc1[C@@H](C(=O)NCCCN(C)C)NC3=O [Dalbavancin] | 12.8 ± 0.072 |
| O=C1OC(CN2CCOCC2)CN1/N=C/c1ccc([N+](=O)[O-])o1 (stereo not given) [Furaltadone HCl] | 12.75 ± 0.12 |
| CCCN1CCCC[C@H]1C(=O)Nc1c(C)cccc1C [Ropivacaine] | 12.24 ± 0.031 |
| O=C(O)CCCCCCCC(=O)O [Azelaic acid] | 12.4 ± 0.2 |
| CCn1cc(C(=O)O)c(=O)c2cc(F)c(N3CCN(C)CC3)cc21 [Pefloxacin Mesylate Dihydrate] | 12.7 ± 0.14 |
| CCCc1cc(C(N)=S)ccn1 [Protionamide] | 12.4 ± 0.19 |
| O=C(O[C@H]1CN2CCC1CC2)N1CCc2ccccc2[C@@H]1c1ccccc1 [Solifenacin succinate] | 12.1 ± 0.28 |
| Nc1c(Br)cc(Br)cc1CN[C@H]1CC[C@H](O)CC1 [Ambroxol HCl] | 12.1 ± 0.17 |
